Assay results reported in publication PMC5540273 (PLoS ONE, 2017).
Like-named read-outs stand apart in the source and are kept apart here.

Tests used:
LCK = details: concentration: 1 μM,replicates: in singlicate; n = 1
LIMK1 = details: concentration: 1 μM,replicates: in singlicate; n = 1
LIMK2 = details: concentration: 1 μM,replicates: in singlicate; n = 1
LKB1 = test system: T1, LKB1; details: concentration: 1 μM,replicates: in singlicate; n = 1
T1 construct: gene STK11

LOK = test system: T2, LOK; details: concentration: 1 μM,replicates: in singlicate; n = 1
T2 construct: gene STK10

LRRK2 = details: concentration: 1 μM,replicates: in singlicate; n = 1
LTK = details: n = 1
LYN = details: concentration: 1 μM,replicates: in singlicate; n = 1
LZK = test system: T3, LZK; details: concentration: 1 μM,replicates: in singlicate; n = 1
T3 construct: gene MAP3K13

MAK = details: concentration: 1 μM,replicates: in singlicate; n = 1
[1] = concentration: 1 μM,replicates: in singlicate
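Also: KINOMEscan kinase panel screen.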

Compound	%Inh (LCK) [%]	%Inh (LIMK1) [%]	%Inh (LIMK2) [%]	%Inh (LKB1) [%]	%Inh (LOK) [%]	%Inh (LRRK2) [%]	%Inh (LTK; [1]) [%]	%Inh (LYN) [%]	%Inh (LZK) [%]	%Inh (MAK) [%]	%Inh (LTK; 1 µM) [%]
CCn1c(-c2nonc2N)nc2cncc(CNC3CCNCC3)c21.Cl [SB-747651]	0	14	13	0	0	43	25	0	8	29	
Cn1ccc2ncnc(Oc3ccc(NC(=O)Nc4cncc(C(F)(F)F)c4)c(Cl)c3)c21	50	0	0	0	99.2	0	16	32	0	0	
COc1cccc(CNC(=O)NC2CCN(c3ccnc(Nc4cc(OC)c(OC)c(OC)c4)n3)C2)c1 (stereo not drawn) [GSK1379765]	34	9	82	0	49	0	78	0	32	31	
CC(C)S(=O)(=O)N1CCN(Cc2ccc3c(c2)nc(NC(=O)c2ccsc2)n3C[C@H](O)c2ccccc2)CC1 [GW635815]	39	0	0	0	0	66	25	0	69	18	
CCn1c(-c2nonc2N)nc2cncc(Br)c21 [SB-738004]	0	0	5	19	9	45	0	13	41	28	
CS(=O)(=O)Nc1ccc(-c2ccnc3[nH]ccc23)cc1 [GSK993273]	25	0	13	0	0	35	0	0	8	0	
NC(=O)c1ccc(-c2cc3ncnc(SCC(=O)O)c3s2)cc1	2	0	21	18	0	11	0	23	2	45	
COc1cc2ncn(-c3cc(OCC4CCCCC4)c(C(N)=O)s3)c2cc1OC [GSK204559]	37	2	13	0	63	20	10	0	0	18	
Cn1ccc2ncnc(Oc3ccc(NC(=O)Nc4cccc(C(F)(F)F)c4)c(F)c3)c21	75	0	2	0	99.9	31	84	24	0	27	
CC(=O)Nc1ccc(-c2cc3ncnc(SCC(=O)O)c3s2)cc1	1	0	0	0	5	0	0	9	0	52	
O=C1NCCc2[nH]c(-c3ccncc3)cc21	9	5	2	0	6	31	0	0	2	21	
Cc1ccc(Nc2ccnc(Nc3ccc4c(c3)CS(=O)(=O)C4)n2)cc1O.Cl [GW579362]	97.3	35	49	29	83	79	55	84	58	73	
Cc1ccc2c(-c3ccnc(Nc4ccc(C(F)(F)F)cc4)n3)cnn2n1 [GW819776]	10	2	0	24	16	0	28	1	0	20	
Cc1ccn2nc(-c3ccc(F)cc3)c(-c3ccncc3)c2c1.Cl [GW457859]	12	0	0	10	0	0	0	0	44	17	
O=c1[nH]cc(-c2ccc(O)cc2)c2sc(-c3ccncc3)cc12 [GSK1033723]	7	0	23	13	0	0	0	0	4	31	
Cc1nnc(-c2ccc3occ(-c4ccc(S(C)=O)cc4)c3n2)o1 (stereo not drawn)	0	0	0	3	0	0	0	0	0	0	
O=C(NCC1CC1)c1ccc(-c2cc(C(=O)NC3CC3)ccc2F)cc1 [GW810445]	0	0	0	68	5	71	28	0	0	0	

Compound	%Inh (LCK) [%]	%Inh (LIMK1) [%]	%Inh (LIMK2) [%]	%Inh (LKB1) [%]	%Inh (LOK) [%]	%Inh (LRRK2) [%]	%Inh (LTK; [1]) [%]	%Inh (LYN) [%]	%Inh (LZK) [%]	%Inh (MAK) [%]	%Inh (LTK; 1 µM) [%]
COc1cc2nccc(Nc3ccc(Oc4ccccc4)cc3)c2cc1OC.Cl [GI261656]	99.2	0	14	13	0	0	0	71	5	1	
CCOC(=O)N1CCC(n2cnc(-c3ccc(F)cc3)c2-c2ccnc(N)n2)CC1 [SB-219952]	0	8	13	15	100	0	17	9	15	0	
CSc1nccc(-c2c(-c3ccc(F)cc3)ncn2CCCN2CCOCC2)n1.Cl [SB-217146]	0	3	0	0	8	0	4	0	0	0	
Cc1ccc(CC(=O)N2CCc3cc(-c4cn(C)c5ncnc(N)c45)ccc32)cc1 [GSK2634758]	38	0	0	19	87	0	24	23	24	4	
Cl.c1ccc(Oc2ccc(Nc3ccnc4cc(-c5ccc(CN6CCNCC6)o5)ccc34)cc2)nc1 [GW567142]	82	0	0	0	54	4	0	4	7	21	
COc1cc(Nc2nccc(N3CCC(NC(=O)c4cccc(C#N)c4)C3)n2)cc(OC)c1OC (stereo not drawn) [GSK1379751]	0	92.6	17	0	0	0	2	0	33	7	
COC(=O)c1cccc(NC(=O)NC2CCN(c3ccnc(Nc4cc(OC)c(OC)c(OC)c4)n3)C2)c1 (stereo not drawn) [GSK1379767]	7	0	35	0	45	0	83	0	54	36	
C[C@@H](Oc1cc(-n2cnc3cc(-c4cnn(C)c4)ccc32)sc1C(N)=O)c1ccccc1Cl [GSK580432]	94.8	0	0	57	99.9	68	25	38	0	0	
O=C(Nc1ccc(Oc2ccc3nc(NC(=O)C4CC4)cn3n2)c(F)c1)c1cccn(-c2ccccc2)c1=O	0	33	29	0	99.5	0	29	36	0	10	
COC(=O)Nc1nc2cc(Oc3ccc(NC(=O)Nc4cc(C(F)(F)F)ccc4Cl)cc3)ccc2[nH]1.Cl [GW697465]	98.9	11	0	14	99.7	11	36	75	44	20	
COc1cc2c(Nc3ccc(NC(=O)c4ccccc4)cc3)ncnc2cc1OCCCN1CCOCC1 [GSK301329]	87	3	0	0	77	33	27	52	55	0	
CC(C)c1nc(-c2cccc(NS(=O)(=O)c3ccccc3)c2)c(-c2ccnc(Nc3ccc4c(c3)CN(C)CC4)n2)s1 [GSK1649598]	99.8	100	100	0	97.5	0	5	98	45	53	
C[C@@H]1CCN(C(=O)N2CCCC2)C[C@@H]1N(C)c1ncnc2[nH]ccc12	41	0	0	0	0	0	100	0	22	14	
COc1cccc(OC)c1C(=O)Nc1cccc(-c2nn3ccccc3c2-c2ccnc(Nc3cccc(F)c3)n2)c1 [GSK361065]	24	31	15	6	90	0		8	8	14	13
C[C@@H]1CNc2c(sc3ccc4nc(-c5ccc(O)cc5)ccc4c23)C(=O)N1	0	4	0	0	19	93.5	83	4	0	46	
CN(c1ccccc1CNc1nc(Nc2ccc3c(c2)CC(=O)N3)ncc1C(F)(F)F)S(C)(=O)=O	78	0	0	0	57	20	81	26	0	16	
